# Counter-ions that a name gives are not always drawn. ± gives the standard deviation.
# Assays:
# Jurkat [1] = assay: mean cell size (FSC-A) relative to DMSO control (fraction of control); higher = larger cells; conditions: 48 h
# Summary of the method: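 Jurkat cells seeded at 600 cells/µl were incubated 1 h, then exposed for 48h to the Enzo Screen-Well FDA Approved Drug Library v2.0 at 25µM in 0.9% (v/v) final DMSO. Drugs that cut counts below 20% of controls were diluted 10-fold and retested, down to 25nM. Cell count and mean cell size (forward scatter area) were read on an Accuri C6 flow cytometer, relative to solvent-only controls. Plates held 6-12 controls; values are means of 3 biological replicates.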
# Jurkat [2] = assay: cell count relative to DMSO control (fraction of control); higher = more cells (less growth inhibition); conditions: 48 h
Structure (SMILES),mean cell size (Jurkat [1]),cell count (Jurkat [2])
COC(=O)[C@@H]1CC2=CC(=O)CC[C@]2(C)[C@@]23O[C@@H]2C[C@@]2(C)[C@@H](CC[C@@]24CCC(=O)O4)[C@H]13 [Eplerenone] (concentration: 25 µM),1.19 ± 0.035,0.521 ± 0.06
COC(c1ccccc1)(c1ccccc1)[C@H](Oc1nc(C)cc(C)n1)C(=O)O [Ambrisentan] (concentration: 25 µM),0.975 ± 0.043,0.757 ± 0.088
CN[C@@H]1[C@H](O[C@H]2[C@H](O[C@H]3[C@H](O)[C@@H](O)[C@H](N=C(N)N)[C@@H](O)[C@@H]3N=C(N)N)O[C@@H](C)[C@]2(O)C=O)O[C@@H](CO)[C@H](O)[C@H]1O [Streptomycin Sulfate] (concentration: 25 µM),0.996 ± 0.028,0.791 ± 0.011
S=c1[nH]cnc2nc[nH]c12 [Mercaptopurine Hydrate] (concentration: 25 µM),1.08 ± 0.047,0.792 ± 0.1
COC(=O)[C@H](c1ccccc1Cl)N1CCc2sccc2C1 [Clopidogrel Hydrogen Sulfate] (concentration: 25 µM),0.981 ± 0.051,0.942 ± 0.095
CC1(C)O[C@@H]2C[C@H]3[C@@H]4CCC5=CC(=O)CC[C@]5(C)[C@@]4(F)[C@@H](O)C[C@]3(C)[C@]2(C(=O)CCl)O1 [Halcinonide] (concentration: 25 µM),0.914 ± 0.03,0.883 ± 0.12
CC(=O)O[C@]1(C(C)=O)CC[C@H]2[C@@H]3C[C@H](C)C4=CC(=O)CC[C@]4(C)[C@H]3CC[C@@]21C [Medroxyprogesterone Acetate] (concentration: 25 µM),0.956 ± 0.065,0.352 ± 0.042

# From the supplement of paper PMC4709259
